Assay results from PubChem BioAssay (Tox21).
Inconclusive results are not listed. Active and inactive are the calls of the source. The call rests on the fitted dose curve; in most records, active means well fitted activation curve with a large enough effect in the repeat runs; inconclusive means weak or mixed curves; inactive means flat fitted curve, though single readings scatter.
On the % scale 0 is the no-effect control and ±100 the full control effect; potency means the concentration at half of the fitted maximal effect.

Assay: A CellTox Green Cytotoxicity Assay to monitor cytotoxicity in HEK293 cells - 16 hour (AID 1224888); further: nearly all actives have a fitted effect of over 35% in size
Conditions: CellTox Green fluorescence; series mostly up to 76.8 µM; activity change: at the top concentration
Source text: National Center for Advancing Translational Sciences [NCATS]
NIH Chemical Genomics Center [NCGC]
U.S. Environmental Protection Agency [EPA]
National Institutes of Environmental Health Sciences [NIEHS]
National Toxicology Program [NTP]
Cell-based models are critical for drug discovery. Determining the natural cytotoxic effects resulting from test compounds is an essential research activity. A CellTox Green Cytotoxicity Assay to monitor cytotoxicity in real time of continues cell culture during 40 hours of the compound treatment was used to screen Tox21 10K library compounds in Hek293 cells. CellTox Green Cytotoxicity Assay is a nonlytic, homogeneous, biofluorescent method to measure cytotoxicity in cell culture after experimental manipulation. The assay system uses a proprietary asymmetric cyanine dye that is excluded from viable cells but preferentially stains the dead cell's DNA. […] Viable cells produce no appreciable increases in fluorescence. Therefore, the fluorescence signal produced by the binding interaction with dead cell DNA is proportional to cytotoxicity.
The mixture of Hek293 cell suspension and reagents were dispensed at 600cells/6 ul/well in 1536-well tissue culture treated black solid bottom plates using a Multidrop dispenser. After the assay plates were incubated at a 37 C/5% CO2 incubator for 5 hours, 23 nL of compounds dissolved in DMSO, positive and negative controls was transferred to the assay plate by a pintool work station. The plates were incubated at 37 C for 40 hours. The fluorescence intensity were measured at 0h, 8h, 16h, 24h, 32h and 40h time points using ViewLux plate reader during compound treatment.
For `CNCCCN1c2ccccc2CCc2ccccc21`, the “activity change” value was 5.67% [at 35.3 µM, stronger effect = higher value] (inactive). In the case of `CCN(CC)c1ccc2c(-c3ccccc3C(=O)O)c3ccc(=[N+](CC)CC)cc-3oc2c1`, the Potency is reported as 24.5 µM (active). In the case of `C=CC(=O)OCCOc1ccccc1`, the “activity change” value is reported as 13.3% (inactive). With `Cc1c(N)cccc1[N+](=O)[O-]` the “activity change” value was -6.51% (inactive). In the case of `CCn1cc(C(=O)O)c(=O)c2cnc(N3CCNCC3)nc21`, the “activity change” value is reported as 4.32% [at 35.3 µM, stronger effect = higher value] (inactive). For `CC(CC=O)c1ccccc1` (stereo not given), the “activity change” value was 4.71% (inactive). In the case of `Nc1ccccc1S(=O)(=O)c1ccccc1`, the “activity change” value is reported as -0.222% (inactive). For `CC(C)Cc1ccc(C(C)C(=O)OCc2ccccn2)cc1` (stereo not given), the “activity change” value was 2.18% [at 35.3 µM, stronger effect = higher value] (inactive). In the case of `CCCCC(CC)COC(=O)CCCCCCCCC(=O)OCC(CC)CCCC` (stereo not given), the “activity change” value is reported as -15.6% (inactive). In the case of `CC(COCCO)OCCO` (stereo not given), the “activity change” value is reported as 0.989% (inactive). In the case of `C=CC(=O)OCCOCCOC(=O)C=C`, the “activity change” value is reported as 13.3% (inactive). For `COc1cccc(N(C)C(=S)Oc2ccc3c(c2)CCCC3)n1`, the “activity change” value was -0.452% [at 35.3 µM, stronger effect = higher value] (inactive). In the case of `OCc1cc(C(O)CNCCCCCCOCCCCc2ccccc2)ccc1O` (stereo not given), the “activity change” value is reported as 15.4% [at 35.3 µM, stronger effect = higher value] (inactive). For `COc1ccnc(CS(=O)c2nc3ccc(OC(F)F)cc3[nH]2)c1OC` (stereo not given), the “activity change” value was -32.1% [at 35.3 µM, stronger effect = higher value] (inactive). In the case of `C/C=C(/C(=C/C)c1ccc(OC(C)=O)cc1)c1ccc(OC(C)=O)cc1`, the “activity change” value is reported as -15.2% [at 35.3 µM, stronger effect = higher value] (inactive). For `CN(C)C(=O)NC1(c2ccccc2)CCN(CC[C@@]2(c3ccc(F)c(F)c3)CN(C(=O)c3ccccc3)CCO2)CC1`, the “activity change” value was -3.82% (inactive). With `C=C1[C@H]2CC[C@@H]3[C@H]2C(C)(C)CCC[C@]13C` the “activity change” value was -0.35% (inactive). With `CCCn1cnc2c1c(=O)n(CCCCC(C)=O)c(=O)n2C` the “activity change” value was -9.08% [at 35.3 µM, stronger effect = higher value] (inactive). For `Cc1ccc(C(=O)Oc2ccc(C(O)CNC(C)(C)C)cc2OC(=O)c2ccc(C)cc2)cc1` (stereo not given), the Potency was 26.8 µM (active). With `Cc1cc(N)c2cc(NC(=O)Nc3ccc4nc(C)cc(N)c4c3)ccc2n1` the “activity change” value was -34.4% [at 35.3 µM, stronger effect = higher value] (inactive). In the case of `CCCCCCCCCCCCCCCCOS(=O)(=O)O`, the Potency is reported as 21.3 µM (active). For `O=C1CCCCCCCCCCCC(=O)OCCO1`, the “activity change” value was 14.6% (inactive). For `CCOC(=O)NCCOc1ccc(Oc2ccccc2)cc1`, the “activity change” value was 1.21% (inactive). With `CN1CCC(=C2c3ccccc3Sc3ccccc32)CC1` the “activity change” value was 0.288% [at 35.3 µM, stronger effect = higher value] (inactive). In the case of `CCCCCCOC(=O)NC(=N)c1ccc(NCc2nc3cc(C(=O)N(CCC(=O)OCC)c4ccccn4)ccc3n2C)cc1`, the “activity change” value is reported as 1.75% [at 35.3 µM, stronger effect = higher value] (inactive). With `O=C(O)C1(C(=O)O)CCC1.[NH2-].[NH2-].[Pt+2]` the “activity change” value was -20.5% [at 35.3 µM, stronger effect = higher value] (inactive). For `CCOc1ccc(O)cc1`, the “activity change” value was -9.78% (inactive). With `O=C(NCC1CN(c2ccc(N3CCOCC3=O)cc2)C(=O)O1)c1ccc(Cl)s1` (stereo not given) the “activity change” value was -4.57% [at 35.3 µM, stronger effect = higher value] (inactive). For `O=[N+]([O-])c1ccc(NCCO)c(OCCO)c1`, the “activity change” value was -6.06% (inactive). In the case of `Cc1cccc(C)c1OCC(=O)N[C@@H](Cc1ccccc1)[C@@H](O)C[C@H](Cc1ccccc1)NC(=O)[C@H](C(C)C)N1CCCNC1=O`, the “activity change” value is reported as 16.6% [at 35.3 µM, stronger effect = higher value] (inactive). For `O=[N+]([O-])c1ccc2[nH]ncc2c1`, the “activity change” value was 1.09% (inactive). In the case of `O=C(Nc1ccc(S(=O)(=O)N2CCOCC2)cc1)c1cc(Cl)ccc1NS(=O)(=O)c1ccc(Cl)s1`, the Potency is reported as 23.9 µM (active). In the case of `COc1cc(C(=O)OCCCN2CCCN(CCCOC(=O)c3cc(OC)c(OC)c(OC)c3)CC2)cc(OC)c1OC`, the “activity change” value is reported as 19.2% [at 35.3 µM, stronger effect = higher value] (inactive). In the case of `O=P(O)(OCc1ccccc1)OCc1ccccc1`, the “activity change” value is reported as 12.1% (inactive). For `CCCCCCCCCCCCCCOS(=O)(=O)O`, the Potency was 43.6 µM (active). With `Nc1c(CC(=O)O)cccc1C(=O)c1ccc(Br)cc1` the “activity change” value was 10.4% [at 35.3 µM, stronger effect = higher value] (inactive). In the case of `CCCCC(CC)CN1C(=O)C2C3C=CC(C3)C2C1=O` (stereo not given), the “activity change” value is reported as 29% (inactive). For `CC(C)O.CC(C)O.CCOC(=O)/C=C(\C)O.CCOC(=O)/C=C(\C)O.[Ti]`, the “activity change” value was -4.06% (inactive). With `Nc1ncn([C@H]2C[C@H](O)[C@@H](CO)O2)c(=O)n1` the “activity change” value was -1.49% [at 35.3 µM, stronger effect = higher value] (inactive). With `CC[N+]1(CC)CCC(=C(c2ccccc2)c2ccccc2)C1C` (stereo not given) the “activity change” value was -7.05% [at 35.3 µM, stronger effect = higher value] (inactive).
